Source: PubChem (National Center for Advancing Translational Sciences (NCATS))
Most compounds without a hit are left out; they make up all but 7.5% or so of the library.
Rab9 prom act = activates the Rab9 promoter; Huh7 Rab9 promoter-luciferase reporter, luminescence, 24 h; Potency, µM (highest dose often 9.22 µM), for inactives: top-dose activation, negative = inhibition, hits mostly activators; 320,000 tested, 2.8% active; AID 485297; note: % of control where 0% means no effect; nearly all actives have a fitted effect of over 60% in size
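Huh7 cells stably carrying a Rab9 promoter-luciferase reporter, 1500 cells per well in OP-MEM I with 10% FBS, treated with compound 24 hours at 37C. Luciferase activity read by luminescence after 10 minutes with Amplite reagent.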
FLuc counter = counter-screen for miR-21 project: firefly luciferase inhibitors or activators; P08659; purified FLuc, Km substrates, luminescence inhibition; Potency, µM (highest dose often 57.5 µM), for the others: at the top dose activity change, negative = inhibition, actives largely listed as inhibitors; 360,000 tested, 6.9% active; AID 588342;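 note: plate controls were vehicle for no effect and reference inhibitor for full effect; nearly all actives have a fitted effect of over 55% in size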
Target sequence (P08659 whole entry, looked up): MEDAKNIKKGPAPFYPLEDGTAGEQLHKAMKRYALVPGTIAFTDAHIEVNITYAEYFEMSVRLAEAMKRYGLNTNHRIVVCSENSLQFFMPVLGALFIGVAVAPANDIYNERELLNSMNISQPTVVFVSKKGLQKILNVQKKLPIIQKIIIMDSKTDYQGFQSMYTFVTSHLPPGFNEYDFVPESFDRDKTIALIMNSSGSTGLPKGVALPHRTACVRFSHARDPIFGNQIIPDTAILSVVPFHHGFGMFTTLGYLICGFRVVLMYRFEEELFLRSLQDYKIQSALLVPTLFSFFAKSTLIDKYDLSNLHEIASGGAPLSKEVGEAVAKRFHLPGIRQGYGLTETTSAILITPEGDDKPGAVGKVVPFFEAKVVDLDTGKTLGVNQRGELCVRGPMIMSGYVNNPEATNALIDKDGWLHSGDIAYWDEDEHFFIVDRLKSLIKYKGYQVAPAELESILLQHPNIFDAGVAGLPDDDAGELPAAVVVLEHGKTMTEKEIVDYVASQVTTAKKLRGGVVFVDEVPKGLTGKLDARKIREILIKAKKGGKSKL
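Purified P. pyralis luciferase (10nM final) with 10uM D-luciferin and 10uM ATP (Km levels) in 50mM Tris acetate pH 7.5, 10mM Mg acetate, 0.01% Tween-20, 0.05% BSA; qHTS 6-point titration, ~60 µM downward; luminescence read.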
ELG1 genotoxic = induces genotoxicity in HEK293T cells with luciferase-tagged ELG1. HEK293T ELG1-luciferase reporter, luminescence, 16 h. Potency, µM (titrated, usually from 46 µM), inactives show at the top dose activity change, positive = activation, most hits filed as activators. 330,000 tested, 1.3% active; note: % of control where 0% means no effect; nearly all actives have a fitted effect of over 60% in size
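Step 1: seed 2,000 HEK293T ELG1-luciferase cells per well. Step 2: add compound or DMSO, incubate 16 hr at 37 °C. Step 3: ONE-Glo, 30 min at room temperature, read luminescence.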
SMN2 splice enh = enhancers of SMN2 splice variant expression. 210,000 tested, 2.8% active. Potency, µM (doses to about 46.1 µM), without a hit: at the top dose activity change, positive = activation, hits mostly activators. HEK293 SMN2-luciferase splicing reporter, luminescence, 30-36 h. AID 1458; note: % of control where 0% means no effect; nearly all actives have a fitted effect of over 55% in size
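HEK293 cells carry an SMN2 minigene-luciferase reporter in which exon 7 inclusion puts luciferase in frame. Cells were seeded at 2000 cells/well, attached for 10-12 hours, then exposed to compounds for 30-36 hours at 37C before ONE-Glo luminescence.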
NPC1 promoter act = activators of NPC1 promoter; Potency, µM (highest dose often 9.22 µM), for the others: top-dose activation, most hits filed as activators; 320,000 tested, 2.4% active; Huh7 NPC1 promoter luciferase reporter, 24 h; note: % of control where 0% means no effect; nearly all actives have a fitted effect of over 60% in size
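Luminescence read-out of NPC1 promoter-driven luciferase in stably transfected Huh7 cells; compounds delivered in DMSO and left 24 h at 37C, 5% CO2, qHTS titration format.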
* marks the source's active call; other numbers are inactive results. Calls come from the whole dose curve; as a rule, active = well fitted curve in the direction sought with a large enough effect; inconclusive = small, poorly fitted or top-dose-only effect, or another doubt; inactive = no such curve, though single readings can be large; an effect the other way counts as inactive or inconclusive. Potency is the fitted concentration of half-maximal effect.

What do the screens show for `COc1ccc(Nc2nc3ccc(OC)cc3s2)cc1`?
Rab9 prom act: 2.2µM*; FLuc counter: 11µM*; ELG1 genotoxic: inconclusive; SMN2 splice enh: 13µM*; NPC1 promoter act: inconclusive

What do the screens show for `COc1cc(C2c3c(-c4cc(C)ccc4O)n[nH]c3C(=O)N2CCCO)ccc1OCCC(C)C` (centres undefined)?
FLuc counter: -2%; SMN2 splice enh: 2%

What do the screens show for `COc1ccc(C(=O)Nc2ccc([N+](=O)[O-])cn2)cc1OC`?
Rab9 prom act: 21%; FLuc counter: -11%; ELG1 genotoxic: -1%; SMN2 splice enh: -2%; NPC1 promoter act: 4%

How did CCN1CCCC1CNC(=O)Cn1nc(C)n2nc(-c3ccccc3)cc2c1=O (centres undefined) do in these assays?
Rab9 prom act: -5%; FLuc counter: 0%; ELG1 genotoxic: -1%; NPC1 promoter act: -2%

What do the screens show for `CCCCc1cc(=O)oc2cc(C)cc(OCC(=O)Nc3ccccn3)c12`?
Rab9 prom act: 2.5µM*; FLuc counter: 8.5µM*; ELG1 genotoxic: inconclusive; NPC1 promoter act: 2µM*

What do the screens show for `Cc1nn(-c2ccccc2)c(N)c1Sc1cccc([N+](=O)[O-])c1`?
Rab9 prom act: -5%; FLuc counter: -2%; ELG1 genotoxic: -1%; SMN2 splice enh: -32%; NPC1 promoter act: -2%

Results for COc1cccc(CNC(=O)c2cccc(-n3c(C)nc4cccnc43)c2)c1OC ?
FLuc counter: -2%

Results for N#C/C(=C/c1ccc(N2CCCCCC2)o1)c1ccc(Cl)cc1 ?
Rab9 prom act: 4µM*; FLuc counter: 9.5µM*; ELG1 genotoxic: inconclusive; SMN2 splice enh: 1%; NPC1 promoter act: 26%

How did COCc1cc(C)nc2sc(C(=O)Nc3ccc(OC(F)(F)F)cc3)c(N)c12 do in these assays?
FLuc counter: -3%; SMN2 splice enh: -13%

How did CCC(C(=O)N1CCN(c2ccccc2F)CC1)n1nc(C)c2sc3ccccc3c2c1=O (centres undefined) do in these assays?
FLuc counter: 15µM*

How did COc1ccc(S(N)(=O)=O)cc1C(=O)OCCCOC(=O)c1cc(S(N)(=O)=O)ccc1OC do in these assays?
Rab9 prom act: -16%; FLuc counter: -2%; ELG1 genotoxic: 7.3µM*; NPC1 promoter act: -15%

Results for COc1ccccc1C(=O)Nc1cccc(NC(C)=O)c1 ?
Rab9 prom act: -5%; FLuc counter: inconclusive; ELG1 genotoxic: -1%; SMN2 splice enh: -11%; NPC1 promoter act: 0%

How did CCOc1ccc(-c2cc(CCCC(=O)NCCCOC)no2)cc1 do in these assays?
Rab9 prom act: 8%; FLuc counter: 12µM*; ELG1 genotoxic: 0%; SMN2 splice enh: 17%; NPC1 promoter act: -2%

Results for COc1ccc(Nc2nc3ccccc3nc2NS(=O)(=O)c2cccs2)cc1 ?
Rab9 prom act: -9%; FLuc counter: inconclusive; ELG1 genotoxic: -4%; SMN2 splice enh: -34%; NPC1 promoter act: -2%

How did N#C/C(=C\c1cccs1)C(=O)NCc1ccccc1 do in these assays?
Rab9 prom act: 0%; FLuc counter: -12%; ELG1 genotoxic: 6%; SMN2 splice enh: 11%; NPC1 promoter act: 0%

What do the screens show for `Cc1ccccc1NC(=O)COc1ccc2oc3c(c2c1)CCCC3`?
FLuc counter: -2%; SMN2 splice enh: -2%

Results for O=c1[nH]c(SCc2c(F)cccc2Cl)nc2c1CCCC2 ?
FLuc counter: -4%

Results for Cc1ccc(-c2[nH]nc3c2C(c2cccnc2)C(C#N)=C(N)O3)cc1 (centres undefined) ?
Rab9 prom act: -2%; FLuc counter: -8%; NPC1 promoter act: -4%

How did COc1ccc(-c2cn(-c3ccccc3)nc2C(=O)O)cc1OC do in these assays?
Rab9 prom act: -1%; FLuc counter: 12µM*; ELG1 genotoxic: -1%; NPC1 promoter act: 0%
